Reference: PubChem BioAssay AID687020 (Broad Institute, 2013)
The whole screen tested about 1,400 compounds, of which about 100 (7.1%) were called active. No rule for the calls is given here. Only a sample is shown. Results with a measured potency or affinity are listed apart.

Experiment: viability loss in Vero cells – cell-based, plate reader, cherry-pick samples, cytotoxicity control, dose response (AID 687020);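 also: compounds incubated with cells for three days before luminescence read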
Settings: series mostly up to 19.5 µM

Q: With `COc1ccc2oc(C(=O)OC(C)C(=O)N3CCC(C)CC3)c(C)c2c1` (configuration not stated) as the compound, how does the outcome read?
A: inactive

Q: For `Cc1ccc2oc(C(=O)N(Cc3ccncc3)CC3CCCO3)c(C)c2c1` (configuration not stated), which outcome is on record?
A: inactive

Q: For `Cc1ccc(S(=O)(=O)Nc2ccc(O)c3ncccc23)cc1`, which outcome is on record?
A: inactive

Q: With `COCCNC(=O)C1CCC(CNS(=O)(=O)c2ccc(F)cc2)CC1` (configuration not stated) as the compound, how does the outcome read?
A: inactive

Q: Which outcome does the source give for `CCCC(=O)Nc1ccc2nn(-c3ccc(OC)cc3)nc2c1` here?
A: inactive

Q: For `COc1cc(C(=O)OCCCN2CCOCC2)cc(OC)c1OC`, which outcome is on record?
A: inactive

Q: Which outcome does the source give for `CCN(CC)S(=O)(=O)c1cccc(C(=O)NCC2(N3CCOCC3)CCCCC2)c1` here?
A: inactive

Q: For `CC(C)C[C@@H](CN1C(=O)C(=O)NC[C@@H]1CC(C)C)NC(=O)Cc1ccccc1`, which outcome is on record?
A: inactive

Q: For `CCNC(=O)C[C@H]1CC[C@H]2[C@@H](COC[C@H](O)CN2Cc2ccc(Cl)c(Cl)c2)O1`, which outcome is on record?
A: inactive

Q: For `C=Cc1ccc(Cn2c(C)c(C(=O)NCc3cccc(C(F)(F)F)c3)sc2=O)cc1`, which outcome is on record?
A: inactive

Q: With `Cc1cccc(C)c1NC(=O)C1(C)CSCC(=O)N1Cc1cccc(C(F)(F)F)c1` (configuration not stated) as the compound, how does the outcome read?
A: inactive

Q: For `CC(=O)Nc1ccc(OCCCN2CCC(C(O)(c3ccccc3)c3ccccc3)CC2)cc1`, which outcome is on record?
A: inactive

Q: With `O=C(Nc1ccc(F)cc1)C1CCCN(S(=O)(=O)c2ccc3[nH]c(=O)ccc3c2)C1` (configuration not stated) as the compound, how does the outcome read?
A: inactive

Q: With `Cc1ccc(NC(=O)CN2CCC(NC(=O)c3cccc(F)c3)CC2)cc1C` as the compound, how does the outcome read?
A: inactive

Q: For `Cc1ccc(NC(=O)C2(c3cccs3)CCOCC2)cc1C`, which outcome is on record?
A: inactive

Q: For `Nc1nc2c(ncn2[C@@H]2O[C@H](CNCc3ccc(F)c(N4CCOCC4)c3)[C@@H](O)[C@H]2O)c(=O)[nH]1`, which outcome is on record?
A: inactive

Q: For `CC1(c2nnnn2Cc2ccccc2)CCC(=O)N1CCCn1ccnc1` (configuration not stated), which outcome is on record?
A: inactive

Q: With `COc1ccc(NC(=O)CN(C)C(=O)CC2CCCC2)cc1` as the compound, how does the outcome read?
A: inactive

Q: For `COC(=O)c1c(-c2ccc(OC)cc2)sc2cc3c(cc12)OCO3`, which outcome is on record?
A: inactive

Q: With `Nc1sc(-c2ccccc2)cc1C(=O)NCCN1CCOCC1` as the compound, how does the outcome read?
A: inactive

Q: For `CC1CCN(C(=O)COC(=O)CNC(=O)c2ccccc2F)CC1`, which outcome is on record?
A: inactive

Q: For `COc1ccc(-c2nc(CN3CCC(C(=O)N4CCOCC4)CC3)c(C)o2)c(OC)c1`, which outcome is on record?
A: inactive

Q: Which outcome does the source give for `O=C(NCC1CCCCC1)[C@H]1[C@H](CO)[C@H]2Cn3c(cccc3=O)[C@@H]1N2CCc1ccccc1` here?
A: inactive

Q: With `O=C(c1cccnc1)N1CC2(C1)[C@H](c1ccccc1)[C@@H](CO)N2Cc1ccccc1` as the compound, how does the outcome read?
A: inactive

Q: Which outcome does the source give for `CN(C)CC#Cc1ccc([C@H]2[C@@H](CO)N(C(=O)C3CCC3)[C@H]2C#N)cc1` here?
A: inactive

Q: Which outcome does the source give for `COC(=O)[C@H]1CN(C(=O)c2ccccc2)C(=O)N1` here?
A: inactive

Q: For `COc1cc2cc(CCCOC(=O)CCCC(=O)O)oc(=O)c2cc1OC`, which outcome is on record?
A: inactive

Q: With `O=C(CCNC(=O)OCC1c2ccccc2-c2ccccc21)NOCc1ccccc1` as the compound, how does the outcome read?
A: inactive

Q: With `Cc1cccc(C)c1OCC(=O)NNC(=O)CCCn1c(=O)oc2ccccc21` as the compound, how does the outcome read?
A: inactive

Q: Which outcome does the source give for `CC(=O)NCCC(=O)Nc1cc(S(=O)(=O)N2CCCCC2)ccc1N1CCN(C)CC1` here?
A: inactive

Q: With `C[C@@H]1CCCCO[C@@H](CN(C)C(=O)Cc2ccccc2)[C@H](C)CN([C@H](C)CO)C(=O)c2cc(NS(=O)(=O)c3ccc(Cl)cc3)ccc2O1` as the compound, how does the outcome read?
A: inactive

Q: Which outcome does the source give for `CN(C)c1ccc2c(c1)[C@H]1C[C@@H](CC(=O)NCc3ccc(Oc4ccccc4)cc3)O[C@H](CO)[C@H]1O2` here?
A: inactive
